AmpC inh no detg – qHTS Inhibitors of AmpC Beta-Lactamase (assay without detergent) | AmpC nitrocefin hydrolysis, absorbance 480 nm, 0.0001% Triton | Potency, µM (doses to about 57.1 µM), for inactives: at the highest dose activity change, negative = inhibition, most hits filed as inhibitors | P00811 | actives 0.52% (n = 330,000);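 further: plate controls were no compound for no effect and no enzyme for full effect; nearly all actives have a fitted effect of over 20% in size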
Target sequence (P00811 whole entry, looked up): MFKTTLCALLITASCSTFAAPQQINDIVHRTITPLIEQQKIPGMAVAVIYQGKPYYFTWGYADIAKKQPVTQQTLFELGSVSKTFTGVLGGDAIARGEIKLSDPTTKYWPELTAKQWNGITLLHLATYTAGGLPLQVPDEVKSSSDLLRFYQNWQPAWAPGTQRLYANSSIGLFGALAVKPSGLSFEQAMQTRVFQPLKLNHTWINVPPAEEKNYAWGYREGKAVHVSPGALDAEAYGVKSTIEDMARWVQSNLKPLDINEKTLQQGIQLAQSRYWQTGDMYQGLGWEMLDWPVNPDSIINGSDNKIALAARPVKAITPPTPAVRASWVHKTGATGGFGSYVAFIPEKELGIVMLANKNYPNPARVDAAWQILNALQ
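AmpC (5.3 nM in the dispensed reagent) in 20 mM phosphate pH 7.0 with 0.01% (detergent screen) or 0.0001% Triton X-100 was preincubated with compounds for 15 min at room temperature. Nitrocefin was then added from an 800 uM solution, and hydrolysis was followed at 480 nm.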
FMDV inh – High Throughput Screening for Foot and Mouth Disease Virus Antivirals; FMDV antiviral cell-based qHTS; Potency, µM (series often up to 57.9 µM), for the others: top-dose activity change, negative = inhibition, most hits filed as inhibitors; actives 1.2% (n = 410,000); calls by dose curve; tested in HEK293T cells; further: read-out not given here; nearly all actives have a fitted effect of over 45% in size
Sm TGR block – qHTS Assay for the Inhibitors of Schistosoma Mansoni Peroxiredoxins. Schistosoma mansoni thioredoxin glutathione reductase (TGR), Q962Y6. purified TGR, DTNB reduction, TNB absorbance 405 nm. Potency, µM (highest dose often 114 µM), for inactives: at the top dose activity change, negative = inhibition, usual class: inhibitors. actives 3% (n = 360,000). AID 485364, 2010; further: nearly all actives have a fitted effect of over 60% in size
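Kinetic colorimetric format: TGR-catalysed, NADPH-driven DTNB reduction monitored via TNB absorbance. Enzyme dispensed at 20 nM; compound exposure 15 min at room temperature before reaction start.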
AMA1-RON2 inh – qHTS for Inhibitors of AMA1-RON; Towards Development of Antimalarial Drug Lead: Primary Screen | actives 0.2% (n = 360,000) | AlphaScreen AMA1-biotinylated RON2 peptide binding | Plasmodium falciparum AMA1 (3D7) - RON2 peptide interaction | Potency, µM (doses to about 58.2 µM), for inactives: at the highest dose activity change, negative = inhibition, hits mostly inhibitors;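 further: 0% = vehicle wells and -100% = peptide control; nearly all actives have a fitted effect of over 45% in size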
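AMA1 (3D7) with his tag at 25 nM final met compounds first, then biotinylated RON2 peptide at 25 nM; detection used donor plus acceptor beads, 10 µg/mL apiece, read by AlphaScreen after 30 min at room temperature.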
AmpC detergent – qHTS Inhibitors of AmpC Beta-Lactamase (assay with detergent); P00811; AmpC hydrolysis of nitrocefin, absorbance 480 nm, 0.01% Triton; Potency, µM (highest dose often 114 µM), inactives show top-dose activity change, negative = inhibition, hits mostly inhibitors; actives 0.041% (n = 370,000); AID 485294, 2010;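 further: 0% = no-compound wells and -100% = no-enzyme wells; nearly all actives have a fitted effect of over 25% in size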
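20 mM phosphate pH 7.0 + 0.01% (detergent screen) or 0.0001% Triton X-100; 5.3 nM AmpC reagent; cpd preinc 15 min RT; nitrocefin (800 uM stock) to start; A480 q20 s × 4 min; Activity was normalised to no-enzyme and no-compound control wells.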
Numbers without * were called inactive; ? = inconclusive; . = not tested or not shown; [ ] = another dose, or the depositor's remark. Sampled rows, rich in hits. Any-hit rate of the full collection: about 4.1%. Unless noted, the call rests on the fitted dose curve; in most records, active means well fitted curve in the direction sought with a large enough effect; inconclusive means small, poorly fitted or top-dose-only effect, or another doubt; inactive means no such curve, though single readings can be large; an effect the other way counts as inactive or inconclusive. Unless noted, on the % scale 0 is the no-effect control and ±100 the full control effect; potency means the concentration at half of the fitted maximal effect.

SMILES	AmpC inh no detg	FMDV inh	Sm TGR block	AMA1-RON2 inh	AmpC detergent
CNc1nc(OC)nc(N(C#N)CN2C(=O)c3ccccc3S2(=O)=O)n1	-14.6%	?	-2.8%	1.9%	-4.2%
COc1ccc(/C=N/NC(=O)c2cc(O)c(O)c(O)c2)cc1Cn1cc([N+](=O)[O-])cn1	-27.1%	-16.9%	?	?	9.0%
COc1ccc(/C=C/C(=O)c2ccc([N+](=O)[O-])o2)cc1	-15.8%	25.1µM*	?	-0.5%	?
COc1ccc(Cl)cc1NC(=O)NCCn1c(=O)oc2ccc(C)cc21	.	0.8%	-0.7%	.	15.1%
CCCCc1nn2c(=O)cc(COC(=O)c3ccco3)nc2s1	.	20.2%	-5.6%	.	-9.6%
CC(C)(C)OC(=O)N1CCC(NC(=O)c2[nH]cnc2C(=O)Nc2ccccc2F)CC1	.	-24.0%	.	82.1%	.
O=C(Cn1c(-c2cccs2)cc2ccccc21)NCc1ccccc1Br	.	-28.8%	-9.1%	.	?
O=C(Nc1ccc(S(=O)(=O)N2CCCC2)cc1)c1cccc(OC(F)F)c1	31.6µM*	-21.3%	-7.3%	-13.3%	-17.7%
Cc1c(Cl)ccc2sc(NC(=O)c3ccc(S(=O)(=O)N4CCCc5ccccc54)cc3)nc12	.	-1.6%	11.8%	.	24.8%
CCOc1nc(NC(=O)NS(=O)(=O)Oc2cccc(F)c2)nc(-c2ccccc2)n1	.	24.5%	1.1%	.	1.3%
CC(C)(CO)N1CCN(C(=S)Nc2ccccc2)CC1	-16.0%	22.4µM*	1.8%	14.1%	5.4%
Cc1ccc(C)c(C(=O)COc2ccc(C)nc2[N+](=O)[O-])c1	-22.5%	0.0%	11.2µM*	-1.5%	-20.5%
COc1cccc(NC(=O)CSc2nnc(NC(=O)C3CC3)s2)c1	-27.5%	28.8%	2.2%	1.0%	-9.7%
CCN1CCN(Cc2c(O)ccc3oc(C)c(C(=O)Nc4cccc(C(F)(F)F)c4)c23)CC1	.	0.0%	4.0%	.	8.8%
O=C(CCOc1ccccc1)N(Cc1cccnc1)c1nc2c(Cl)cccc2s1	.	?	1.12µM*	.	-0.3%
COc1cc(CN2CCC3(CCC(CNC(=O)c4ccco4)O3)CC2)ccc1O (centres undefined)	.	-10.6%	.	.	.
CCOc1ccc(CCNC(=O)c2c(C)oc3ncn(CC(C)C)c(=O)c23)cc1OCC	.	-24.7%	0.2%	.	15.3%
Cc1ccc(NC(=O)c2cc(C)n(-c3ccccc3)c2C)cc1	-28.0%	?	8.4%	-5.1%[11.6 µM]	5.0%
CCOC(=O)c1cc(-c2ccccc2)n(CCCC(=O)Nc2cccc(C)c2C)c1C	.	-9.9%	-2.1%	.	3.2%
Cc1ccsc1CN1CCc2nnc(CCNC(=O)c3ccc(F)cc3)n2CC1	.	-4.4%	.	.	.
COc1ccc2oc(=O)c(/C(C)=N/Nc3nc(-c4cc(C)ccc4C)cs3)cc2c1	-48.1%	-12.5%	-22.9%	30.9%	-10.8%
Cn1cnc([N+](=O)[O-])c1Sc1ncn[nH]1	-16.6%	-24.0%	2.82µM*	-11.2%	2.9%
COc1cc(CNC(=O)C2CCCC2)cc(OC)c1OC	-0.1%	8.3%	3.16µM*	12.3%	?
O=C(OCc1cc(=O)n2nc(-c3cccs3)sc2n1)c1ccccc1Br	.	0.0%	2.0%	.	22.0%
Cn1c(=O)c(=O)n(C)c2cc(S(=O)(=O)CCC(=O)N3CCOCC3)ccc21	3.98µM*	-14.1%	5.6%	3.6%	5.8%
SMILES	AmpC inh no detg	FMDV inh	Sm TGR block	AMA1-RON2 inh	AmpC detergent
CC(C)(CO)NC(=O)c1cnn(-c2nccc(-c3ccc4c(c3)OCO4)n2)c1C1CC1	.	29.3%	.	.	.
CC(C)C(=O)NCC1CCC2(CCN(Cc3ccc(-c4cccc(Cl)c4)o3)CC2)O1 (centres undefined)	.	20.9%	.	.	.
O=C(NCc1ccc(Cl)cc1)C(=O)NCC(c1cccs1)S(=O)(=O)c1ccc(Cl)cc1 (centres undefined)	.	0.0%	?	.	-1.7%
O=C1C(SCCO)=C(SCCO)C(=O)c2ccccc21	-26.1%	10µM*	0.501µM*	-18.4%	?
NC[C@H](O)c1ccc(O)c(O)c1	-34.5%	-10.7%	?	2.82µM*	-14.2%
CCOC(=O)COc1ccc(CC)cc1C(=O)c1ccn2nc(-c3ccc(F)cc3)cc2n1	.	-17.6%	4.6%	.	-0.2%
COc1ccc(OCC(=O)Sc2ccc(C)cc2)cc1	-33.3%	?	3.16µM*	55.5%	-4.9%
ClC1=C(Cl)C(Cl)=C(Cl)C1=C/C=C/c1ccccc1	-36.4%	?	50.1µM*	-7.7%	-2.5%
O=C(NCCc1ccccc1Cl)c1ccc2c(c1)nc1n2CCCCC1	.	25.1µM*	-7.1%	.	-7.2%
CS(=O)(=O)c1nc([N+](=O)[O-])nn1CCCc1ccccc1	.	17.8µM*	.	6.0%	.
CC(=O)c1cccc(CN2CCC(C(=O)Nc3cccc(-c4ccn[nH]4)c3)CC2)c1	14.2%	31.6µM*	-6.1%	4.3%	?
Cc1ncc(CN2CCCC(C(=O)Nc3ccc(-c4ccco4)cc3)C2)n1C (centres undefined)	32.5%	-16.9%	4.2%	-9.9%	6.9%
Cc1ccc(NC(=O)c2cc(C)n(-c3cccc(C)c3)c2C)cc1	15.8µM*	9.9%	-15.0%	?	1.7%
Cc1ccc(-c2nc(S(=O)(=O)c3ccc(C)cc3)c(SCC(=O)c3ccccc3)o2)cc1	.	0.0%	-24.4%	.	-1.1%
COc1cc(NC(=O)CSc2nc3ccccc3nc2Cc2ccc(Cl)cc2)cc(OC)c1	.	2.51µM*	-2.2%	.	13.7%
CCCCN(CC)C(=O)Nc1ccc2c(c1)N(C)C(=O)c1ccccc1S2	.	-21.4%	-0.1%	.	20.2%
COc1ccc(-n2c(O)c(/C=N/NS(=O)(=O)c3ccc(C)c([N+](=O)[O-])c3)c3ccccc3c2=O)cc1OC	50.5%	1.2%	10µM*	28.2%	-0.1%
Cn1nc([N+](=O)[O-])nc1S(C)(=O)=O	-16.2%	?	?	-10.3%	-1.3%

Screening data from PubChem BioAssay.
